In PubChem BioAssay AID629 (Emory University Molecular Libraries Screening Center, 2007):
Hit rate of the full screen: of about 86,000 compounds, about 1,400 (1.6%) were called active. No stated cut-off is given here; in the data, active means inhibition above about 50%; inactive means the rest. For the sample, actives were picked, then their nearest neighbours and some compounds at random.

biological target: Estrogen receptor (Homo sapiens) (UniProt P03372); assay: ERα–SRC-1 coactivator interaction inhibitors, primary screen, biochemical, TR-FRET, ERα LBD, estradiol-bound (AID 629); details: TR-FRET ER-alpha LBD / SRC-1 peptide, at 25.6 µM, active compounds read high;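 further: 0% = receptor plus peptide control and 100% = peptide only without receptor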
Sequence (P03372 whole entry, looked up, the tested form may be a part): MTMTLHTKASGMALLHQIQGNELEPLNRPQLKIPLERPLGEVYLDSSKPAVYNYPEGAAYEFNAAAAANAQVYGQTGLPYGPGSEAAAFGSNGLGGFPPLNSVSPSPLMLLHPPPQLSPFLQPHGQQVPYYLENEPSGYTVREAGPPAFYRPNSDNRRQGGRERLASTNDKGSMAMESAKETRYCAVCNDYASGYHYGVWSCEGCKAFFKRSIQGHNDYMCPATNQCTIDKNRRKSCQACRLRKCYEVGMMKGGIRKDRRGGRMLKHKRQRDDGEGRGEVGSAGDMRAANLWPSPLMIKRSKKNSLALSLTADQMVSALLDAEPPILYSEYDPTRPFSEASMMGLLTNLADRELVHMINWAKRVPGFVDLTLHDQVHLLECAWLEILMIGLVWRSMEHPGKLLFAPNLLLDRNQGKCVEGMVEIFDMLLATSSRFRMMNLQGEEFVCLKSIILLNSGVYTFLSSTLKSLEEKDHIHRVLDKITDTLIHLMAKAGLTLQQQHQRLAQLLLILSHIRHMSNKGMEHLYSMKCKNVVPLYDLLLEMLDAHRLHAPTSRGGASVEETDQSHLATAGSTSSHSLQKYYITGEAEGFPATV

| Structure (SMILES) | inhibition |
| --- | --- |
| CC1(C)CCc2nc(SCc3ccccc3)c(C#N)cc2C1 | -2.01% (inactive) |
| O=C(NCc1ccccc1)[C@@H]1CSC2c3ccccc3C(=O)N21 (stereo partly specified) | 6.25% (inactive) |
| COc1cc(-c2nc(-c3ccncc3)no2)cc(OC)c1OC | -8.51% (inactive) |
| Cc1nc(NC(=O)C2CCCCC2)sc1C | 0.45% (inactive) |
| CCn1c(=N)c(C(=O)NCCCOC)cc2c(=O)n3cccc(C)c3nc21 | -7.26% (inactive) |
| O=C(CCN1c2ccccc2Sc2ccccc21)Nc1ccccc1 | -1.92% (inactive) |
| CC(=O)Nc1ccc(S(=O)(=O)Nc2cccc(NC(=O)C(C)(C)C)c2)cc1 | -5.55% (inactive) |
| Oc1c(C(c2ccccn2)N2CCOCC2)ccc2cccnc12 (stereo unspecified) | 70% [fluorescence artefact?] (active) |
| CSc1ccc(S(=O)(=O)NC2CCCCC2)cc1 | 6.27% (inactive) |
| Cn1c(=NC(=O)CSCC(=O)N2CCOCC2)sc2ccccc21 | -10.2% (inactive) |
| O=C(N/N=C\c1cccc(Br)c1)c1ccccc1-n1cccc1 | -1.04% (inactive) |
| O=c1/c(=C/c2ccc(CNS(=O)(=O)c3ccccc3)o2)sc2n1CCN=2 | 51.2% [fluorescence artefact?] (active) |
| O=C(Nc1nncs1)c1cccc(S(=O)(=O)N2CCCCC2)c1 | -7.35% (inactive) |
| O=C(/C=C/NNC(=O)c1cccc(Br)c1)c1ccccc1 | -3.8% (inactive) |
| COc1cccc(-c2nn(C)c3sc(C(=O)N4CCN(c5ccccc5)CC4)cc23)c1 | 6.81% (inactive) |
| O=C(OCC#CCSc1nnc(-c2ccncc2)o1)c1sc2ccccc2c1Cl | -0.24% (inactive) |
| CCc1nc2oc3ccccc3c(=O)c2c(=O)n1Cc1ccc(OC)cc1 | 21% (inactive) |
| c1ccc(-c2nc(NCc3ccco3)c3ccccc3n2)cc1 | 2.5% (inactive) |
| COc1ccc(Cl)cc1C(=O)Nc1ccc(N(C)C(C)=O)cc1 | 9.29% (inactive) |
| Cc1cc(C)c2cc(CN(Cc3nnnn3Cc3ccc(F)cc3)C3CCCC3)c(=O)[nH]c2c1 | 7.55% (inactive) |
| c1ccc(-c2cc(-c3nnc4sc(-c5ccccn5)nn34)[nH]n2)cc1 | 54.2% [fluorescence artefact?] (active) |
| CCOC(=O)c1[nH]c2ccc(OC)cc2c1NC(=O)CCN1CCN(Cc2ccccc2)CC1 | 0.69% (inactive) |
| O=C(NCC(=O)N(Cc1cccs1)C(C(=O)NC1CCCCC1)c1ccco1)c1cccs1 (stereo unspecified) | -0.84% (inactive) |

| Structure (SMILES) | inhibition |
| --- | --- |
| Cc1cc(C(=O)OC(C)C(=O)Nc2cccc(S(=O)(=O)N3CCOCC3)c2)c(C)o1 (stereo unspecified) | 0.74% (inactive) |
| CCn1c(=O)c(=O)n(CC)c2cc(S(=O)(=O)N3CCc4ccccc43)ccc21 | -5.41% (inactive) |
| COc1ccc(Cc2nnc(NS(=O)(=O)Cc3ccccc3)s2)cc1 | -16.5% (inactive) |
| COC(=O)c1cc(NC2c3ccccc3C(=O)N2c2ccc(Cl)cn2)cc(C(=O)OC)c1 (stereo unspecified) | 66.6% (active) |
| COc1ccc(NC(=O)CSc2nnc(-c3cccs3)n2Cc2ccco2)cc1OC | -0.83% (inactive) |
| Cc1cc(NC(=O)CSc2nc(C(C)C)nc3sc4c(c23)CCC(C)C4)no1 (stereo unspecified) | -14.6% (inactive) |
| CCOC(=O)N1CCN(C(=O)c2n[nH]c(=O)c3ccccc23)CC1 | -4.02% (inactive) |
| Cc1ccc2[nH]c(=O)c(-c3nc4c(C)cccn4c3NCc3ccco3)cc2c1 | 92.7% [fluorescence artefact?] (active) |
| C=CCO/N=C(\C)c1c(O)c(C)c(-c2ccccc2)n(-c2ccccc2)c1=O | 2.56% (inactive) |
| O=C(COC(=O)c1ccc(S(=O)(=O)N2CCc3ccccc3C2)cc1)NC(=O)NCc1ccco1 | 10.1% (inactive) |
| COc1ccc(CNC(=O)c2cc3c(=O)n4ccccc4nc3n(CC3CCCO3)c2=N)cc1 (stereo unspecified) | 3.23% (inactive) |
| COCCNS(=O)(=O)c1cc(Br)ccc1OC | 3.01% (inactive) |
| O=C(NCc1ccco1)c1cnn2c(C(F)(F)F)cc(-c3ccco3)nc12 | 6.58% (inactive) |
| C=C(C)Cn1c(SCC(=O)NCc2ccco2)nc2sc3c(c2c1=O)CCC3 | 7.04% (inactive) |
| O=C(NCc1ccccn1)c1cc2ccccc2oc1=O | -3.07% (inactive) |
| CC(=O)C1=C(C)NC(C)=C(C(C)=O)C1c1cn(-c2ccccc2)nc1-c1cccs1 | -18.1% (inactive) |
| CC1CCc2c(sc(NC(=O)c3ccc(Cn4cc(Br)cn4)o3)c2C(N)=O)C1 (stereo unspecified) | 50.6% (active) |
| Cc1ccc(Nc2nc(CSc3nnnn3-c3ccccc3)cc(=O)[nH]2)cc1 | 66.8% [fluorescence artefact?] (active) |
| CNC(=O)c1c(NC(NC(=O)c2ccco2)C(=O)c2ccc(Cl)cc2)sc2c1CCCC2 (stereo unspecified) | -3.84% (inactive) |
| COc1ccc(-c2noc(-c3ccc(C)cc3)n2)cc1 | -13.3% (inactive) |
| CCc1nc(N2CCN(c3nc(C)cc(C)n3)CC2)c2oc3ccccc3c2n1 | 49.1% (inactive) |
| CCO/C([O-])=N/c1c[n+](N2CCOCC2)no1 | 51.1% (active) |
| COc1ccc(CCn2c(=N)c(C(=O)NCc3ccco3)cc3c(=O)n4cccc(C)c4nc32)cc1 | 65.7% [fluorescence artefact?] (active) |

| Structure (SMILES) | inhibition |
| --- | --- |
| CCOC(=O)c1c(NC(=O)c2ccc(Br)o2)sc2c1CCCC2 | 7.77% (inactive) |
| O=C(CCN1CCc2ccccc2C(O)(c2ccccc2)C1)c1ccc2c(c1)OCCO2 (stereo unspecified) | 6.71% (inactive) |
| O=S(=O)(NCCNS(=O)(=O)c1ccccc1)c1ccccc1 | -4.42% (inactive) |
| O=C(CCn1c(SCC(=O)c2ccccc2)nc2ccccc2c1=O)NCc1ccc(F)cc1 | 47.2% (inactive) |
| CS(=O)(=O)c1ccc2c(c1)SC1=NC(=O)/C(=C/c3ccco3)C(=N)N12 | 82.8% [fluorescence artefact?] (active) |
| CCCCCN1CC(O)=C(c2ccccc2)C1=N | 2.06% (inactive) |
| CCCC(C)n1[nH]c(=O)c2c(C)cc(C)nc21 (stereo unspecified) | -5.08% (inactive) |
| CCOc1ccc(S(=O)(=O)NCCSc2ccccc2)cc1 | 0.2% (inactive) |
| O=C(Nc1ccccc1)Nc1ccccc1C(=O)NCc1ccco1 | -4.11% (inactive) |
| COCCCn1c2nc3ccccc3nc2c2c(=O)n(Cc3ccc(Cl)cc3)c(C)nc21 | 22.2% (inactive) |
| COc1ccc(-c2nn3c(-c4ccccc4)nnc3s2)cc1OC | 3.83% (inactive) |
| CCCCCCc1cc2cc(-c3nnc(-c4cccc(OC)c4)o3)c(=O)oc2cc1O | -2.99% (inactive) |
| COc1ccc(Cl)cc1NC(=O)c1oc(C)nc1C | 53.9% (active) |
| Oc1ccc(-c2onc3ccc(Cl)cc23)cc1 | 2.22% (inactive) |
| CCOc1cc(N2CCOCC2)c(OCC)cc1NC(=O)COc1cccc2cccnc12 | 94.2% [fluorescence artefact?] (active) |
| O=C(c1cccc(F)c1)N1CCC(O)(c2cccnc2)CC1 | 1.95% (inactive) |
| COc1ccc(-c2nnc(SCC(=O)c3ccc4c(c3)OCCO4)o2)cc1 | 22.7% (inactive) |
| COc1ccc(S(=O)(=O)N/N=C\c2ccc(OC)c(COc3ccc(C)cc3[N+](=O)[O-])c2)cc1 | 17.7% (inactive) |
| COc1ccc(-n2c(SCC(=O)Nc3ccc4c(c3)OCO4)nnc2C(C)N2CCCCC2)cc1 (stereo unspecified) | 55.2% (active) |
| O=C(Nc1ccc2oc(-c3ccc4ccccc4c3)nc2c1)c1cccs1 | 55% (active) |
| COc1ccc(-c2nnc(SCc3cccnc3)o2)cc1 | -6.1% (inactive) |
| NC(=O)C1(N2CCCCC2)CCN(C2CC(=O)N(Cc3ccc(N4CCCC4=O)cc3)C2=O)CC1 (stereo unspecified) | -9.78% (inactive) |
| COc1ccc(-c2ccc(-c3noc(-c4ccncc4)n3)c(OC)n2)cc1 | 59.7% (active) |

| Structure (SMILES) | inhibition |
| --- | --- |
| O=C(COC(=O)CCC(=O)c1cccs1)NCc1ccco1 | 71.3% (active) |
| Cc1cccc(-c2noc(-c3ccc(F)cc3)n2)c1 | -21.4% (inactive) |
| COC(=O)c1cc(OC)ccc1-c1ccc(OC)cc1 | -2.99% (inactive) |
| O=C1CCCc2nn(-c3ccccc3)nc21 | -5.5% (inactive) |
| CC(=O)C1=C(C)NC(=O)NC1c1cc(Br)ccc1OCC#N (stereo unspecified) | -10.9% (inactive) |
| CCOc1ccccc1C(=O)NCc1ccco1 | 10.6% (inactive) |
| COc1cc(OC)c(C(=O)Nc2ccc(N(C)C)cc2)cc1OC | 63.9% [fluorescence artefact?] (active) |
| Cc1nc(NNC(=O)c2ccccc2)cc(-c2ccccc2)n1 | -1.45% (inactive) |
| CCOc1nc(-c2ccc(OC)cc2)ccc1-c1noc(-c2cc(OC)c(OC)c(OC)c2)n1 | 9.34% (inactive) |
| CC1Cc2ccccc2N1C(=O)CSc1nc2ccccc2o1 (stereo unspecified) | -8.05% (inactive) |
| CCOC(=O)N1CCN(C(c2cccnc2)c2ccc3cccnc3c2O)CC1 (stereo unspecified) | 53.3% [fluorescence artefact?] (active) |
| COc1ccc(C2CC(c3cccs3)=Nc3ccccc3S2)cc1OC (stereo unspecified) | 15.7% (inactive) |
| CCOC(=O)C1=C(CSc2nnnn2C)N(C)C(=O)NC1c1ccccc1 (stereo unspecified) | -4.78% (inactive) |
| CC(=O)NC1=NN(C(C)=O)C(C)(c2ccc(Cl)s2)S1 (stereo unspecified) | 2.57% (inactive) |
| CCOc1cc(C(=O)Nc2c(C)ccc3nsnc23)cc(OCC)c1OCC | 8.18% (inactive) |
| Cc1ccc(C(=O)COc2cccc(NC(=O)c3ccco3)c2)cc1 | 6.84% (inactive) |
| Cc1cc(N2CCN(S(=O)(=O)c3ccc(C)c(C)c3)CC2)c2ccccc2n1 | 16.1% (inactive) |
| O=C(Nc1ccc2c(c1)OCCO2)C(c1ccc(F)cc1)N1CCCCC1 (stereo unspecified) | 1.74% (inactive) |
| O=C(Cn1cc(C(=O)c2cccs2)c2ccccc21)NCc1cccs1 | 4.67% (inactive) |
| CCCc1nc(NCc2ccc3c(c2)OCO3)c2nnn(Cc3ccccc3Cl)c2n1 | 0.25% (inactive) |
| CS(=O)(=O)N(CC(=O)NCc1ccco1)c1ccc2c(c1)OCO2 | 53.8% (active) |
| COc1ccc(S(=O)(=O)NCc2ccc(C(=O)N(C)Cc3ccco3)cc2)cc1 | 2.78% (inactive) |
